Test results from PubChem BioAssay (NCI).
The panel holds about 83,000 compounds, 20% with a hit somewhere; the sample as a whole holds those more often.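 Treatment: one concentration, 48 hours, 96-well format. Scoring: percent growth, with anything below 10 considered active.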 Activity calls are given as the source filed them.

How the values were obtained:
Assay in all cases: NCI-60 one-dose screen, 48 h (100 = growth as untreated, 0 = no growth, -100 = all killed)
Conditions in all cases: 10 µM unless noted
HCT-15 colon = tested on: HCT-15 colon
HT29 colon = tested on: HT29 colon
SNB-75 CNS = tested on: SNB-75 CNS
SNB-19 CNS = tested on: SNB-19 CNS
U251 CNS = tested on: U251 CNS
PC-3 prostate = tested on: PC-3 prostate
SK-MEL-5 melanoma = tested on: SK-MEL-5 melanoma
UACC-62 melanoma = tested on: UACC-62 melanoma
LOX IMVI melanoma = tested on: LOX IMVI melanoma
SK-MEL-28 melanoma = tested on: SK-MEL-28 melanoma

Measured: growth

CC[C@]12C=CCN3CC[C@@]4(c5ccc(OC)cc5N(C)[C@H]4[C@@](O)(C(=O)OC)[C@@H]1OC(=O)CCN1CCc4ccccc4C1)[C@@H]32
inactive: HCT-15 colon 84.8% | HT29 colon 99% | SNB-75 CNS 66.9% | SNB-19 CNS 91.9% | U251 CNS 87.5% | PC-3 prostate 70.1% | SK-MEL-5 melanoma 98.2% | UACC-62 melanoma 99% | LOX IMVI melanoma 88.5% | SK-MEL-28 melanoma 95%

CCCCOc1ccc(S(=O)(=O)N2CCN(c3nc(C)cc(N4CCOCC4)n3)CC2)cc1
active: HCT-15 colon 5.32% | HT29 colon -35.5% | SNB-75 CNS 2.51% | UACC-62 melanoma -23.6% | LOX IMVI melanoma -71.5% | SK-MEL-28 melanoma -2.33%
inactive: SNB-19 CNS 62.6% | U251 CNS 18.8% | PC-3 prostate 36.4% | SK-MEL-5 melanoma 84%

C#C[C@]1(O)CC[C@H]2[C@@H]3CC=C4c5sc(NCc6ccccc6)nc5CC[C@]4(C)[C@H]3CC[C@@]21C
inactive: SNB-75 CNS 23.5% | SNB-19 CNS 66.2% | U251 CNS 23.4% | PC-3 prostate 15.3% | SK-MEL-5 melanoma 58.2% | SK-MEL-28 melanoma 12.7%
active: HCT-15 colon 8.8% | HT29 colon -7.33% | UACC-62 melanoma 9.41% | LOX IMVI melanoma -5.72%

CCN(CC)c1ccc(/C=N/NC(=O)c2ccc(S(N)(=O)=O)cc2)cc1
inactive: HCT-15 colon 20.4% | HT29 colon 30.8% | SNB-75 CNS 71.1% | SNB-19 CNS 36.9% | U251 CNS 33.5% | PC-3 prostate 43.8% | UACC-62 melanoma 15.7% | SK-MEL-28 melanoma 22.5%
active: SK-MEL-5 melanoma -0.119% | LOX IMVI melanoma 0.095%

O=c1[nH][nH]c(-c2ccc(F)cc2)c1-c1nc2ccccc2s1
inactive: HCT-15 colon 85% | HT29 colon 110% | SNB-75 CNS 88.4% | SNB-19 CNS 80.5% | U251 CNS 98.8% | PC-3 prostate 90.3% | SK-MEL-5 melanoma 98.8% | UACC-62 melanoma 81.8% | LOX IMVI melanoma 93.1% | SK-MEL-28 melanoma 97.7%

COc1ccccc1N1CCN(C2=C(Cl)C(=O)c3ncccc3C2=O)CC1
inactive: HCT-15 colon 55.5% | HT29 colon 111% | SNB-75 CNS 86% | SNB-19 CNS 88.8% | U251 CNS 102% | PC-3 prostate 79% | SK-MEL-5 melanoma 96.4% | UACC-62 melanoma 83% | LOX IMVI melanoma 50.2% | SK-MEL-28 melanoma 98.4%

Cc1[nH]c(C(=O)Nc2ccc(S(=O)(=O)N3CCCCC3)cc2OCCOCCOCCOCCOCCOCCOCCOCCOCCOc2cc(S(=O)(=O)N3CCCCC3)ccc2NC(=O)c2[nH]c(C)c3c2CCCCC3=O)c2c1C(=O)CCCC2
inactive: HCT-15 colon 30.9% | SNB-19 CNS 33.3% | U251 CNS 24.3% | PC-3 prostate 28.8% | SK-MEL-5 melanoma 14.8% | SK-MEL-28 melanoma 35.1%
active: HT29 colon 4.45% | SNB-75 CNS -2.1% | UACC-62 melanoma -32.5% | LOX IMVI melanoma -75.1%

CN1CCN(Cc2ccc(NC(=O)c3cncc(C#Cc4cnc5ccc(O[C@@H]6CCOC6)nn45)c3)cc2C(F)(F)F)CC1
active: HCT-15 colon -40.4% | HT29 colon -54.6% | SNB-75 CNS -98.4% | SNB-19 CNS -48.9% | U251 CNS -72.9% | PC-3 prostate -40.4% | SK-MEL-5 melanoma -97.4% | UACC-62 melanoma -76.3% | LOX IMVI melanoma -96.9% | SK-MEL-28 melanoma -82.4%

N#Cc1c(-c2ccc(F)cc2)cc(-c2c[nH]c3ccccc23)nc1-c1c[nH]c2ccccc12
inactive: HCT-15 colon 99.6% | HT29 colon 110% | SNB-75 CNS 98.6% | SNB-19 CNS 102% | U251 CNS 94.9% | PC-3 prostate 103% | SK-MEL-5 melanoma 100% | UACC-62 melanoma 98.3% | LOX IMVI melanoma 107% | SK-MEL-28 melanoma 107%

C#CCN(C)CCCOc1ccc(NCc2ccc(/C=C/C(=O)NO)cc2)cc1Cl
active: HCT-15 colon 8.05% | HT29 colon 8.52% | SNB-75 CNS 9.93% | SNB-19 CNS 8.74% | U251 CNS -13.3% | SK-MEL-5 melanoma -87.2% | UACC-62 melanoma -53.7% | LOX IMVI melanoma -69.5% | SK-MEL-28 melanoma -14.4%
inactive: PC-3 prostate 19%

CN1CCN(c2ccc(Nc3nc(NCCCNS(=O)(=O)c4cccc(F)c4)c4sccc4n3)cc2)CC1
active: HT29 colon -68.7% | U251 CNS 6.85% | SK-MEL-5 melanoma -77.6% | UACC-62 melanoma 0.267% | LOX IMVI melanoma -58.1% | SK-MEL-28 melanoma -77.4%
inactive: HCT-15 colon 17.3% | SNB-75 CNS 82.1% | SNB-19 CNS 48.7% | PC-3 prostate 63.1%

C(=N\Nc1nc(N/N=C/c2ccc3c(c2)OCO3)nc(N2CCCCC2)n1)/c1ccc2c(c1)OCO2
inactive: HCT-15 colon 33.8% | HT29 colon 38.2% | SNB-75 CNS 113% | SNB-19 CNS 80.3% | U251 CNS 81.4% | PC-3 prostate 73.6% | SK-MEL-5 melanoma 96.8% | UACC-62 melanoma 102% | LOX IMVI melanoma 47.9% | SK-MEL-28 melanoma 109%

C[C@]12CC[C@H]3[C@@H](CC=C4C[C@@H](O)CC[C@@]43C)[C@@H]1CC[C@@H]2[C@](C)(O)CCc1cccnc1
inactive: HCT-15 colon 70.2% | HT29 colon 69.1% | SNB-75 CNS 62% | SNB-19 CNS 71.4% | U251 CNS 74.1% | PC-3 prostate 70.1% | UACC-62 melanoma 62.6% | LOX IMVI melanoma 75.9% | SK-MEL-28 melanoma 74.4%
active: SK-MEL-5 melanoma 7.89%

CCC1=Cc2c(OC)cccc2OC12C=Cc1c(OC)cccc1O2 (stereo not given)
inactive: HCT-15 colon 13.4% | SNB-75 CNS 18.6% | SNB-19 CNS 24.8% | U251 CNS 24.7% | PC-3 prostate 36.1% | SK-MEL-5 melanoma 25.7% | UACC-62 melanoma 26.2% | LOX IMVI melanoma 28.4% | SK-MEL-28 melanoma 52%
active: HT29 colon 4.59%

Cc1ccc(S(=O)(=O)NCCCNc2nc(Nc3ccc(N4CCN(C)CC4)cc3)nc3ccsc23)cc1
inactive: SNB-75 CNS 88.5% | SNB-19 CNS 58.7% | PC-3 prostate 63.5%
active: HCT-15 colon 3% | HT29 colon -61.8% | U251 CNS 6.58% | SK-MEL-5 melanoma -84.1% | UACC-62 melanoma -48.3% | LOX IMVI melanoma -77.6% | SK-MEL-28 melanoma -84.5%

CCCCSC1=C(Cl)CN(c2ccc(Cl)cc2)C1=O
inactive: HCT-15 colon 96.1% | HT29 colon 105% | SNB-75 CNS 104% | SNB-19 CNS 93.3% | U251 CNS 93.6% | PC-3 prostate 98.4% | SK-MEL-5 melanoma 98.3% | UACC-62 melanoma 93.4% | LOX IMVI melanoma 62.4% | SK-MEL-28 melanoma 102%

CCCCCc1ccc(S(=O)(=O)Nc2cc(-c3csc(N)n3)ccc2OC)cc1
inactive: HCT-15 colon 81.8% | HT29 colon 114% | SNB-75 CNS 103% | SNB-19 CNS 91.3% | U251 CNS 95.8% | PC-3 prostate 90.8% | SK-MEL-5 melanoma 84.8% | UACC-62 melanoma 75.9% | LOX IMVI melanoma 107% | SK-MEL-28 melanoma 111%

O=C(/C=C/c1csc(Br)n1)NO
active: SNB-75 CNS 9.37% | SK-MEL-5 melanoma -33.1% | UACC-62 melanoma -2.56% | LOX IMVI melanoma -13.8%
inactive: HCT-15 colon 49% | HT29 colon 11.3% | SNB-19 CNS 38.5% | U251 CNS 31.4% | PC-3 prostate 44.3% | SK-MEL-28 melanoma 33.4%

Clc1ccc2[nH]cc(-c3cncn3CCc3ccc4c(c3)OCO4)c2c1
inactive: HCT-15 colon 72% | HT29 colon 70.5% | SNB-75 CNS 73.8% | SNB-19 CNS 82.1% | U251 CNS 69.9% | PC-3 prostate 51% | SK-MEL-5 melanoma 33.8% | UACC-62 melanoma 62.3% | LOX IMVI melanoma 91.5% | SK-MEL-28 melanoma 93.5%

Cc1[nH]c(C(=O)Nc2ccc(C(N)=O)cc2N2CCOC(C)C2)c(Cl)c1Cl (stereo not given)
inactive: HCT-15 colon 93.7% | HT29 colon 118% | SNB-75 CNS 62.3% | SNB-19 CNS 92.7% | U251 CNS 98.6% | PC-3 prostate 96.7% | SK-MEL-5 melanoma 97.2% | UACC-62 melanoma 91.1% | LOX IMVI melanoma 94% | SK-MEL-28 melanoma 108%

CN1CCN(c2ccc(Nc3nc(NCCNS(=O)(=O)c4ccc(Cl)cc4)c4sccc4n3)cc2)CC1
inactive: HCT-15 colon 47.7% | HT29 colon 44.3% | SNB-75 CNS 72.9% | SNB-19 CNS 104% | U251 CNS 60.1% | PC-3 prostate 81.8% | SK-MEL-5 melanoma 93.6% | UACC-62 melanoma 98.5% | LOX IMVI melanoma 92% | SK-MEL-28 melanoma 94.5%

COc1ccc2[nH]cc(-c3nc(N)nnc3-c3cn(C)c4ccc(Br)cc34)c2c1
active: HT29 colon 2.43% | SNB-75 CNS -4.14%
inactive: HCT-15 colon 22% | SNB-19 CNS 30.5% | U251 CNS 20.2% | PC-3 prostate 24.5% | SK-MEL-5 melanoma 15% | UACC-62 melanoma 15.9% | LOX IMVI melanoma 35.4% | SK-MEL-28 melanoma 51.3%

CCn1c2ccc(/C=N/N(C)S(=O)(=O)CCN(C)C)cc2c2cc(/C=N/N(C)S(=O)(=O)CCN(C)C)ccc21
active: LOX IMVI melanoma -15.3%
inactive: HCT-15 colon 26.2% | HT29 colon 44.8% | SNB-75 CNS 87.1% | SNB-19 CNS 85.8% | U251 CNS 64.8% | PC-3 prostate 85.8% | SK-MEL-5 melanoma 62.4% | UACC-62 melanoma 81.7% | SK-MEL-28 melanoma 87.9%

CCNC(=O)Oc1ccc(/C(=C(/C)c2ccc(Cl)cc2)c2ccc(OCCN3CCCCCC3)cc2)cc1
active: HCT-15 colon -31.6% | HT29 colon -48.4% | UACC-62 melanoma 2.74% | LOX IMVI melanoma -87.8% | SK-MEL-28 melanoma -76%
inactive: SNB-75 CNS 75.6% | SNB-19 CNS 34.2% | U251 CNS 27.5% | PC-3 prostate 13.4% | SK-MEL-5 melanoma 33.1%

Cc1ccc(NC(=O)Nc2nc3ccc([N+](=O)[O-])cc3s2)cc1
active: HCT-15 colon 7.79% | SNB-75 CNS 1.44% | U251 CNS 4.96% | PC-3 prostate -1.61% | SK-MEL-5 melanoma -55% | UACC-62 melanoma 9.49%
inactive: HT29 colon 11.7% | SNB-19 CNS 11.3% | LOX IMVI melanoma 11.6% | SK-MEL-28 melanoma 14.8%
